High-throughput results from PubChem BioAssay.
HT1080NT lethal – qHTS for induction of synthetic lethality in tumor cells producing 2HG: qHTS for the HT-1080-NT fibrosarcoma cell line; 360,000 tested, 1.6% active; Potency, µM (doses to about 46.1 µM), without a hit: top-dose activity, negative = less viability, hits mostly cytotoxic; HT-1080-NT fibrosarcoma viability, CellTiter-Glo ATP luminescence, 48 h; AID 686970, 2013;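 note: NT is the 2HG producing partner of a matched IDH1 knockdown line; potency is the fitted concentration of half-maximal effect; 0% = DMSO-treated cells and -100% = media-only wells without cells; nearly all actives have a fitted effect of over 55% in size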
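Compounds were tested in concentration-response format on HT-1080-NT cells for 48 hours at 37 degrees C. Cell viability came from CellTiter-Glo luminescence; curves were classified by r2, response magnitude and activity.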
TDP1 cell CPT – qHTS for Inhibitors of human tyrosyl-DNA phosphodiesterase 1 (TDP1): qHTS in cells in presence of CPT; 420,000 tested, 12% active; Potency, µM (doses to about 46.2 µM), for the others: at the top dose activity change, negative = growth inhibition, usual class: inhibitors; chicken DT40 Tdp1-/-;hTDP1 cells + 20 nM CPT, ATP luminescence, 48 h; note: potency is the fitted concentration of half-maximal effect; nearly all actives have a fitted effect of over 55% in size
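Chicken DT40 Tdp1-/- cells stably complemented with human TDP1 were seeded at 400 cells/well in medium containing 20 nM camptothecin, exposed to pin-transferred compounds, and grown at 37 °C for at least 48 hr. Viability was read as ATP luminescence.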
IL-1B inflam inh – qHTS for Inhibitors of Inflammasome Signaling: IL-1-beta AlphaLISA Primary Screen; THP-1 LPS/ATP IL-1B secretion, AlphaLISA, 16 h; stronger effect = lower value; 360,000 tested, 4.7% active; activity change, % at 57.5 µM; AID 743279, 2014; in the data active = activity change below about -50%; inconclusive = mostly about -30% to -49%
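Secreted IL-1B measured by AlphaLISA bead assay after 16 h compound exposure of THP-1 cells; compounds (final up to 57.5 uM) added 1 h before LPS (250 ng/mL) and ATP (1.25 mM) stimulation; lower signal means less secretion.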
HT1080 IDH1KD tx – qHTS for induction of synthetic lethality in tumor cells producing 2HG: qHTS for the HT-1080-IDH1KD cell line | Potency, µM (top dose mostly 46.1 µM), without a hit: top-dose activity, negative = toxicity, usual class: cytotoxic | 360,000 tested, 2% active | AID 686971, 2013 | HT-1080 IDH1 knockdown viability, ATP luminescence, 48 h;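 note: potency is the fitted concentration of half-maximal effect; 0% = DMSO wells and -100% = cell-free medium wells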
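Using the IDH1-knockdown HT-1080 line run in the same batch and compound series as the NT line, viability after 48 h at 37 °C was determined by CellTiter-Glo luminescence and expressed as % activity.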
DT40 TDP1 no CPT – qHTS for Inhibitors of human tyrosyl-DNA phosphodiesterase 1 (TDP1): qHTS in cells in absence of CPT; 420,000 tested, 15% active; Potency, µM (series often up to 46.2 µM), for the others: at the top dose activity change, negative = growth inhibition, most hits filed as inhibitors; DT40 Tdp1-/- hTDP1 cells, no CPT, ATP luminescence, 48 h; AID 686978, 2013; note: potency is the fitted concentration of half-maximal effect; nearly all actives have a fitted effect of over 55% in size
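Growth kinetics read by CellTiter-Glo luminescence after ≥48 hr at 37 °C. Cells: DT40 Tdp1-/- stably carrying human TDP1, 400 per well, compound exposure in the absence of CPT (DMSO vehicle).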
An asterisk follows results filed as active; ? = inconclusive; · = no result given; [ ] = remark or other dose. Shown are actives, neighbours in structure and some others; about 19% of the full set was active somewhere. Unless noted, calls come from the whole dose curve; as a rule, active = well fitted curve in the direction sought with a large enough effect; inconclusive = small, poorly fitted or top-dose-only effect, or another doubt; inactive = no such curve, though single readings can be large; an effect the other way counts as inactive or inconclusive. Unless noted, % is set by controls: 0 for no effect and ±100 for the full control effect.

SMILES | HT1080NT lethal | TDP1 cell CPT | IL-1B inflam inh | HT1080 IDH1KD tx | DT40 TDP1 no CPT
CC(C)NC(=O)[C@@H]1C[C@@]1(C)[C@@H](NC(=O)OCc1ccccc1)c1ccccc1 | 1.3% | -2.4% | 17.3 | 5.4% | -5.0%
c1ccc(C[C@H]2CNCCN2CCCCC2CCCCC2)cc1 | -18.0% | ? | -80.2* | -14.6% | ?
COc1cccc(-c2cc(C(=O)Nc3cccnc3)no2)c1 | ? | 20.6µM* | 28.2 | 11.6µM* | 13µM*
CCCCOCCCNC(=O)/C=C/c1ccccc1Cl | 10.0% | -17.7% | -3.7 | 11.7% | ?
O=C(CN1CCc2ccccc2C1)Nc1ccc(F)cc1 | -0.7% | -9.7% | 0.0 | 4.2% | 5.8%
COc1ccc(NS(=O)(=O)c2cccc(C(=O)NNC(=O)CNC(=O)c3ccc(C)cc3)c2)cc1 | 2.4% | -11.1% | 6.8 | 3.5% | -1.9%
O=C(NNC(=O)c1csc(-c2cccs2)n1)c1ccc(Cl)cc1 | -29.3% | ? | -2.0 | ? | ?
CCOC(Cn1c(-c2ccc(OC)cc2)nc2ccccc21)OCC | -3.9% | 23.1µM* | -5.1 | -13.0% | 16.4µM*
COc1cccc(NC(=O)CN(C)C(=O)c2ccc(OCc3ccccc3)c(OC)c2)c1 | -2.6% | 2.8% | -8.8 | 0.5% | -4.3%
CC(C)N1CCN(Cc2ccc(C#CCCO)cc2)CC1CCO (stereo not drawn) | -1.8% | 0.7% | -8.4 | -1.4% | -17.2%
CCCCN1CCNC[C@@H]1Cc1ccccc1 | 0.4% | 11.1% | 16.1 | 5.4% | 7.6%
CC1C(=O)N(Cc2cn(Cc3ccco3)nn2)CCS(=O)(=O)N1Cc1ccc(-c2cccc(N(C)C)c2)cc1 (stereo not drawn) | -12.2% | 25.9µM* | -17.6 | -12.8% | 16.4µM*
CCOC(=O)c1c(NC(=O)COc2ccc(OC)cc2)sc(C(=O)N(CC)CC)c1C | · | ? | · | · | 7.31µM*
COc1ccccc1NC(=O)C1CCN(S(=O)(=O)c2ccc3c(c2)NC(=O)C(C)S3)CC1 (stereo not drawn) | ? | ? | -16.2 | -4.2% | ?
COc1cccc(-c2cncnc2Nc2ccc(F)cc2)c1 | · | -27.0% | · | · | -7.8%
COC(=O)c1sc2nc(C)nc(SCC(=O)Nc3sccc3C(N)=O)c2c1C | -6.5% | 18.4µM* | 5.5 | 1.6% | 16.4µM*
CCCCCCCCS(=O)C1CCS(=O)(=O)C1 (stereo not drawn) | -3.7% | -19.0% | 4.9 | -0.1% | ?
Cc1ccccc1C(=O)Nc1nnc(S(=O)(=O)N2CCc3ccccc32)s1 | · | 10.1% | · | · | ?
CN(C)c1cccc(C(=O)N2CCC(c3ccncc3)CC2)c1 | · | 20.6µM* | · | · | -75.4%
Cn1ncc(SCc2ccccc2)c(Cl)c1=O | -5.0% | 9.2µM* | · | ? | 10.3µM*
COc1cc(NC(=O)c2cnc(N)s2)cc(C(=O)Nc2cccc(C(F)(F)F)c2)c1 | 0.4% | ? | 55.7 | -2.9% | 18.4µM*
O=C(Cc1ccc(Br)cc1)Nc1cccc(-c2cn3c(n2)SCC3)c1 | -13.4% | ? | -75.6* | ? | ?
CCOc1ccc(C2=NC(c3ccncc3)=Nc3ccc(C)cc3N2)cc1OCC | · | ? | · | · | 18.4µM*
Cc1ccc(Cl)cc1N1CCN(C(=O)c2cc3c(=O)n(C)c4ccccc4c3s2)CC1 | · | 7.7% | · | · | 2.2%
CC(C)(C)OC(=O)N1CCc2nc(N3CCN(c4ncccn4)CC3)ncc2C1 | · | -10.6% | · | · | -26.2%
SMILES | HT1080NT lethal | TDP1 cell CPT | IL-1B inflam inh | HT1080 IDH1KD tx | DT40 TDP1 no CPT
Cc1ccc(NC(=O)Cn2c(=O)ccc3cc(S(=O)(=O)N4CCC(C)CC4)ccc32)c(C)c1 | · | ? | · | · | 23.1µM*
COC(=O)c1cc(=O)nc(NN=Cc2ccc(OC)cc2)s1 | ? | -18.3% | 18.0 | 5.1% | -20.3%
CC1C(=O)N(Cc2cn(Cc3ccco3)nn2)CCS(=O)(=O)N1Cc1ccc(-c2cccnc2)cc1 (stereo not drawn) | 5.5% | ? | ? | 20.7% | ?
COc1ccccc1NC(=S)N(CCCN(C)C)Cc1cc2cc3c(cc2[nH]c1=O)OCO3 | -3.0% | -1.0% | -22.8 | -3.3% | -16.4%
COc1ccc(-c2n[nH]c3c2C(c2ccc(O)cc2)N(c2ccc(Br)cc2)C3=O)cc1 (stereo not drawn) | · | 18.4µM* | · | · | ?
COc1ccc(C2(CNC(=O)c3cc(OC)c(OC)c(OC)c3)CCCC2)cc1OC | -23.4% | ? | -1.9 | -21.6% | ?
O=C(NNC(=O)c1ccccc1C(=O)O)c1ccc(O)cc1 | 14.0% | 0.5% | 10.4 | 0.9% | ?
N#Cc1ccc(C(=O)Nc2cccc(NC(=O)c3ccco3)c2)c(F)c1 | -8.2% | ? | ? | -13.9% | ?
CCOc1ccccc1OC(=O)c1cc2ccccc2oc1=O | 6.5% | ? | -1.8 | 5.9% | ?
CCCNC(=O)c1onc(CSc2ccc(Cl)cc2)c1C(=O)NCCC(C)C | -11.1% | ? | -18.8 | 0.9% | ?
COc1cccc(NC(=O)Nc2ccc(C(C)(C)C)cc2)c1 | 16.4µM* | ? | -66.3* | ? | 23.1µM*
O=C(CSc1c2c(nc3ccc(Cl)cc13)CCCC2)NCCCN1CCOCC1 | ? | ? | -92.9* | -28.5% | ?
Cc1cccc(CCNC(=O)Cn2ncc3c(=O)oc4ccccc4c32)c1 | · | ? | · | · | -18.9%
CCCN1CCN(c2cc3c(cc2F)c(=O)c(S(=O)(=O)c2ccc(CC)cc2)cn3CC)CC1 | · | ? | · | · | 20.6µM*
O=C(NC(=O)c1ccc(F)cc1)Nc1nc(-c2cccs2)cc(C(F)(F)F)n1 | -4.9% | ? | -9.9 | 3.1% | ?
Cn1c(C(=O)O)c(C=O)c2ccccc21 | 7.7% | -7.6% | -70.4* | 0.6% | 15.7%
CC(=O)Nc1ccc(Sc2ccccc2C(=O)Nc2ccc(F)cc2)cn1 | -4.4% | ? | 22.3 | -7.4% | 18.4µM*
CC(C)NC(=O)C1(O)c2ccccc2NC(=O)N1c1ccc(Cl)c(Cl)c1 (stereo not drawn) | 13.3% | -14.7% | 2.8 | 7.8% | -20.4%
FC(F)(F)c1cc(NC2CCCCC2)ccn1 | -1.6% | -15.8% | 16.5 | 0.0% | 29.1µM*
O=C(CCn1c(=O)c2ccccc2n(CC(=O)Nc2cccc(F)c2)c1=O)NCCc1ccccc1 | · | 4.7% | · | · | -28.4%
CCOC(=O)N1CCN(Cc2ccc3c(c2)CN(C(=O)c2ccc(C#CC(C)(C)O)o2)CCO3)CC1 | · | ? | · | · | 9.2µM*
